Screening results: PubChem BioAssay, The Scripps Research Institute Molecular Screening Center
Rows were chosen to be rich in hits. Some 2.3% of all compounds tested hit in one or more screens of this group.
CHO-K1 Ca ag: counter-screen for M1 agonists: effect in parental CHO-K1 cells; activation, % at 3 µM; hit rate 0.48% among 360,000; Fluo-8 calcium fluorescence; scaled to maximal ATP response, vehicle zero; in the data active = activation above about 15%;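 note: untransfected CHO-K1 host cells lacking M1 receptor as counterscreen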
CHRM1 antagonist: human M1 muscarinic receptor antagonists, primary screen, CHO-K1 cells, Fluo-8 calcium fluorescence, 1536-well; Muscarinic acetylcholine receptor M1 (Homo sapiens), P11229; CHO-K1 hM1, ACh EC80 antagonist; inhibition, % at 3 µM; hit rate 1.3% among 360,000; AID 588852, 2011;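 active = percent inhibition above its own plate's cutoff, namely the mean of that plate's compound wells plus 3 SD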;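 note: peak over basal fluorescence ratio during 140 s after agonist addition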
Target sequence (P11229 whole entry, looked up): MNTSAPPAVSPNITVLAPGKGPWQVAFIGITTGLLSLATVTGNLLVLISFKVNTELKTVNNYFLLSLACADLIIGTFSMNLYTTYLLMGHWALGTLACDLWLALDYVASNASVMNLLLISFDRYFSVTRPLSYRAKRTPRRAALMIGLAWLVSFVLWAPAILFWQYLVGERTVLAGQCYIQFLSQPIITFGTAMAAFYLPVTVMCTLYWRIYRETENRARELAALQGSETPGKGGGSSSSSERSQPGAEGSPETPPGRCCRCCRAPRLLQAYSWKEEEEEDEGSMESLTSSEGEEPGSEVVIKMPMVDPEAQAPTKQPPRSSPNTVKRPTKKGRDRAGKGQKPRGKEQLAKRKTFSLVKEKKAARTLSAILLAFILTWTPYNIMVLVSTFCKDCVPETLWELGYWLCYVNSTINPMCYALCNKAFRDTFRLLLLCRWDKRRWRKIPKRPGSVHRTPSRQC
M1 PAM: human M1 muscarinic receptor positive allosteric modulators, primary screen, CHO-K1 cells, Fluo-8 calcium fluorescence, 1536-well; Muscarinic acetylcholine receptor M1 (Homo sapiens), P11229; CHO-K1 hM1, ACh EC20; 0% = ACh EC20, 100% = maximal ACh; activation, % at 3 µM; hit rate 0.088% among 360,000; AID 588819, 2011; in the data active = activation above about 19%, passing the limit was not always enough
CHO-K1 Ca antag: nonselective inhibitor or artifact in parental CHO-K1 cells; ATP-induced calcium, Fluo-8 fluorescence; inhibition, % at 3 µM; hit rate 0.6% among 360,000; AID 602250;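 active = inhibition above a per-plate cutoff, the plate's mean sample inhibition plus 3 SD, cut at about 24% in these data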
M1 ag: human M1 muscarinic receptor agonists, primary screen, Fluo-8 calcium fluorescence, CHO-K1 cells, HTS. CHO-K1 hM1, agonist mode; 0% DMSO, 100% acetylcholine EC100. Muscarinic acetylcholine receptor M1 (Homo sapiens), P11229. hit rate 0.33% among 360,000. AID 588814, 2011. activation, % at 3 µM;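 active = activation above the run's mean compound activation plus 3 SD, cut at about 16% in these data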;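 note: peak over basal fluorescence ratio within a 140 s kinetic read after compound addition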
CHO-K1 Ca PAM: nonselective calcium activators in parental CHO-K1 cells, primary screen, counter-screen for M1 PAM project, cell-based, Fluo-8 calcium fluorescence, full deck, 1536-well; ATP EC20; 0% at ATP EC20, 100% at ATP max; activation, % at 3 µM; hit rate 0.02% among 360,000; AID 602247, 2012;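 active = activation above the run cutoff, the mean activation of all test compounds plus 3 SD, cut at about 40% in these data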;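 note: peak over basal fluorescence ratio in a 140 s read after ATP addition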
Large screens that a line does not name were inactive.

O=C(CN1C(=O)C(c2ccc(F)cc2)=NC12CCCC2)Nc1ccc(F)cc1	CHO-K1 Ca antag 36
C[C@H](CO)N1C[C@H](C)[C@@H](CN(C)Cc2ccc3c(c2)OCO3)Oc2cc(Br)ccc2S1(=O)=O	none
COC(=O)c1sccc1NC(=O)Nc1ccc(Cl)c(Cl)c1	CHO-K1 Ca antag 29
O=C(Nc1ccc(F)cc1)Nc1ccc2c(c1)OCO2	CHO-K1 Ca ag 21
CCOc1ccc(NCc2cccn2-c2nnc(N3CCC(C(=O)NCCCN4CC(C)CC(C)C4)CC3)s2)cc1 (stereo not given)	CHRM1 antagonist 98
Cc1nc(N2CCCCC2)[nH]c(=O)c1CN(C)N=O	none
O=C(CSc1nncc2ccccc12)Nc1cccc(O)c1	none
CC(C)S(=O)(=O)c1csc(C(=O)Nc2ccc(F)cc2)c1N	CHO-K1 Ca ag 21
CNc1ccc2c3c(cccc13)C(=O)N(C)C2=O	CHO-K1 Ca ag 97.7, CHRM1 antagonist 72.7, CHO-K1 Ca antag 29.9, M1 ag 312.7
Cc1cc(C)[n+](-c2ccc(C(C)C)cc2)c2[nH]c(=O)[nH]c(=O)c12	CHRM1 antagonist 55
O=C(O)C1CCCN(S(=O)(=O)c2ccc(-c3ccc(=O)[nH]n3)s2)C1 (stereo not given)	none
CCCCNC(=O)C[C@@H]1C[C@@]2(C(=O)OCC)CCCC=C2N(Cc2ccco2)C1=O	none (no result: CHRM1 antagonist, M1 PAM, M1 ag)
O=[N+]([O-])c1ccccc1CNCCCCCO	none
COc1ccc([N+](=O)[O-])cc1N(CC(=O)N(C)C)S(C)(=O)=O	none
CC(=O)N1CCCc2cc(S(=O)(=O)N3CCCC(C(=O)N4CCN(c5cc(C)ccc5C)CC4)C3)ccc21 (stereo not given)	CHRM1 antagonist 41
COc1ccc(-c2nnc(SCC(=O)Nc3ccccc3)n2C)cc1	CHRM1 antagonist 13
CC1(C2CC2)NC(=O)N(CC(=O)NCc2ccc(Cl)cc2Cl)C1=O (stereo not given)	none
CN(Cc1cccs1)c1nc(-c2cccnc2)nc2ccccc12	CHRM1 antagonist 35
CCOC(=S)SCC(=O)Nc1nc(-c2ccc(Br)cc2)cs1	CHRM1 antagonist 32
CCn1c(COc2ccccc2C)nnc1SCC(=O)Nc1cc(C)on1	none
CCN(CC)CCOC(=O)C1(c2ccccc2)CCCC1	CHRM1 antagonist 99.8
OC1(CC#CCN2CCCCC2)c2ccccc2-c2ccccc21	CHRM1 antagonist 55
COc1ccc(-c2ccc(C(=O)NCc3ccc(F)c(F)c3)c3occc23)c(C)c1	none
Clc1ccc(OCCN2CCCCC2)cc1Cl	CHRM1 antagonist 29
O=C(NCc1ccc(Cl)nc1)c1csc([C@@H]2C[C@H](O)[C@@H](CO)O2)n1	none
OCc1nc2ccccc2n1Cc1ccc(Cl)cc1	none
COc1ccc(C(=O)CCC(=O)N2CCN(c3ccc(C)cc3)C(C)C2)cc1 (stereo not given)	none
CC(=O)NC1=CC(=C[N+](=O)[O-])C=C1O	none
COCCCN(Cc1ccco1)C(=O)Cn1ncc2c(=O)oc3ccc(C)cc3c21	none
COCC1CCN(C(=O)c2cc(COc3ccc(F)cc3Cl)on2)C1 (stereo not given)	none
COC(=O)c1scc(C)c1NS(=O)(=O)c1ccc(NC(C)=O)cc1	none
CCN(CC)CCNC(=O)c1ccc(NC(=O)c2ccc(COc3ccccc3)cc2)cc1	CHRM1 antagonist 53
O=C1c2ccccc2S(=O)(=O)N1Cc1cccc(S(=O)(=O)N2CCOCC2)c1	none
O=C(N/N=C/c1ccc(O)cc1)c1ccc(COc2cc(Cl)ccc2Cl)o1	CHO-K1 Ca ag 15, M1 ag 36
NC(=NC(=O)c1ccc(Cl)cc1)N1N=CCC1c1ccccc1 (stereo not given)	CHO-K1 Ca antag 25
COc1cc(CN(C)CC2CCCN(CCc3ccccc3F)C2)cc(Cl)c1OC (stereo not given)	CHRM1 antagonist 73.5
CC(=O)C1=CCC(c2ccc(Br)cc2)N(S(=O)(=O)c2ccc(C)cc2)C1 (stereo not given)	CHRM1 antagonist 37
CCc1ccc(NC(=O)c2nc(S(=O)(=O)Cc3ccccc3)ncc2Cl)cc1	CHO-K1 Ca antag 30
CCOC(=O)C1CCCN(C(=O)c2cccc(NC(=O)C(CC)CC)c2)C1 (stereo not given)	CHO-K1 Ca antag 24
COc1ccc(NC(=O)CSc2nnc(-c3ccncc3)n2C)cc1	none
CCN(CC)C(=O)C1=C(C)N(CCC2=CCCCC2)C(=O)C(CC(=O)NCC2CCCCC2)C1 (stereo not given)	CHO-K1 Ca antag 24.7
O=c1oc(-c2ccccc2NS(=O)(=O)c2ccc(F)cc2)nc2ccccc12	none
Cc1cc2nc(-c3cccnc3SCC(=O)NC(C)C)[nH]c2cc1C	CHO-K1 Ca ag 16
COc1cccc(CN(C)C(=O)c2cc(COc3c(F)cccc3F)on2)c1	none
O=C(c1cc2ccccc2cc1O)N1CCCC1	CHO-K1 Ca ag 19
Cc1ccc(NC(=O)c2ccc(Cl)c(S(=O)(=O)N3CCc4ccccc43)c2)nc1	none
O=C(OCC#CCSc1nnc(-c2ccncc2)o1)c1cccs1	CHO-K1 Ca ag 17.4
CCCOc1ccc(Cn2cnc3ccccc32)cc1	CHO-K1 Ca antag 25
COc1ccc(CCN2C(=O)CSC2=Nc2ccc(C(C)C)cc2)cc1OC	CHRM1 antagonist 40.7
COc1cc(OC)cc(C(=O)Nc2nc(CC(=O)NCc3ccccc3OC)cs2)c1	CHRM1 antagonist 29
COC1OC(CO)C(O)C(O)C1O (stereo not given)	none
CCOC(=O)[C@@H]1[C@H]2COc3cc(OC)ccc3[C@H]2N2C(=O)N(c3ccc(C(F)(F)F)cc3)C(=O)[C@]12C	CHRM1 antagonist 41, CHO-K1 Ca antag 33
Cc1ccc(NCC(=O)Nc2cccc(S(=O)(=O)N(C)C)c2)cc1S(=O)(=O)N1CCCCCC1	none
